# Laboratory results taken from the supplement of paper PMC6992640.
# Test system: UCD52 (cells of a triple-negative basal-like breast cancer xenograft)
# Test: cell viability of combination (% of vehicle); higher = less cytotoxic
# Conditions: 1 µM; 72 h; partner dose: 10 nM
# Procedure: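 PDX cells were treated for 72 h with each drug at 1 µM plus afatinib (10 nM; 1 µM for WHIM30). Luciferase viability is expressed as percent of vehicle.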
row,SMILES,cell viability of combination
1,COc1cccc2c1C(=O)c1c(O)c3c(c(O)c1C2=O)C[C@@](O)(C(C)=O)C[C@@H]3O[C@H]1C[C@H](N)[C@H](O)[C@H](C)O1.Cl [Daunorubicin HCl] + CN(C)C/C=C/C(=O)Nc1cc2c(Nc3ccc(F)c(Cl)c3)ncnc2cc1O[C@H]1CCOC1 [Afatinib],20.8
2,O=C(c1ccc(F)c(F)c1Nc1ccc(I)cc1F)N1CC(O)(C2CCCCN2)C1 (stereo not given) [Cobimetinib] + CN(C)C/C=C/C(=O)Nc1cc2c(Nc3ccc(F)c(Cl)c3)ncnc2cc1O[C@H]1CCOC1 [Afatinib],36.5
3,COC(=O)NC(C(=O)N1CCCC1c1ncc(-c2ccc(-c3ccc(-c4cnc(C5CCCN5C(=O)C(NC(=O)OC)C(C)C)[nH]4)cc3)cc2)[nH]1)C(C)C (stereo not given) + CN(C)C/C=C/C(=O)Nc1cc2c(Nc3ccc(F)c(Cl)c3)ncnc2cc1O[C@H]1CCOC1 [Afatinib],59.1
4,C=C1C(=CC=C2CCCC3(C)C2CCC3C(C)C=CC(C)C(C)C)CC(O)CC1O (stereo not given) [Doxercalciferol] + CN(C)C/C=C/C(=O)Nc1cc2c(Nc3ccc(F)c(Cl)c3)ncnc2cc1O[C@H]1CCOC1 [Afatinib],47.6
5,Clc1ccc(COC(Cn2ccnc2)c2ccc(Cl)cc2Cl)c(Cl)c1.O=[N+]([O-])O (stereo not given) [Miconazole Nitrate] + CN(C)C/C=C/C(=O)Nc1cc2c(Nc3ccc(F)c(Cl)c3)ncnc2cc1O[C@H]1CCOC1 [Afatinib],76.3
6,CS(=O)(=O)O.Cc1c(O)cccc1C(=O)NC(CSc1ccccc1)C(O)CN1CC2CCCCC2CC1C(=O)NC(C)(C)C (stereo not given) [Nelfinavir Mesylate] + CN(C)C/C=C/C(=O)Nc1cc2c(Nc3ccc(F)c(Cl)c3)ncnc2cc1O[C@H]1CCOC1 [Afatinib],47.9
7,Cc1c(C(=O)NN2CCCCC2)nn(-c2ccc(Cl)cc2Cl)c1-c1ccc(Cl)cc1 [Rimonabant] + CN(C)C/C=C/C(=O)Nc1cc2c(Nc3ccc(F)c(Cl)c3)ncnc2cc1O[C@H]1CCOC1 [Afatinib],75
8,CCOc1cc2ncc(C#N)c(Nc3ccc(OCc4ccccn4)c(Cl)c3)c2cc1NC(=O)C=CCN(C)C [Neratinib (HKI-272)] + CN(C)C/C=C/C(=O)Nc1cc2c(Nc3ccc(F)c(Cl)c3)ncnc2cc1O[C@H]1CCOC1 [Afatinib],50.9
9,COc1ncc(-c2ccc3nccc(-c4ccnnc4)c3c2)cc1NS(=O)(=O)c1ccc(F)cc1F + CN(C)C/C=C/C(=O)Nc1cc2c(Nc3ccc(F)c(Cl)c3)ncnc2cc1O[C@H]1CCOC1 [Afatinib],15.8
10,COC1=C(OC)C(=O)C(CCCCCCCCCCO)=C(C)C1=O [Idebenone] + CN(C)C/C=C/C(=O)Nc1cc2c(Nc3ccc(F)c(Cl)c3)ncnc2cc1O[C@H]1CCOC1 [Afatinib],62.7
11,CC[C@@H]1/C=C(\C)C[C@H](C)C[C@H](OC)[C@H]2O[C@@](O)(C(=O)C(=O)N3CCCC[C@H]3C(=O)O[C@H](/C(C)=C/[C@@H]3CC[C@H](Cl)[C@H](OC)C3)[C@H](C)[C@@H](O)CC1=O)[C@H](C)C[C@@H]2OC [Pimecrolimus] + CN(C)C/C=C/C(=O)Nc1cc2c(Nc3ccc(F)c(Cl)c3)ncnc2cc1O[C@H]1CCOC1 [Afatinib],70.7
12,CO[C@H]1C[C@@H]2CC[C@@H](C)[C@@](O)(O2)C(=O)C(=O)N2CCCC[C@H]2C(=O)O[C@H]([C@H](C)C[C@@H]2CC[C@@H](O)[C@H](OC)C2)CC(=O)[C@H](C)/C=C(\C)[C@@H](O)[C@@H](OC)C(=O)[C@H](C)C[C@H](C)/C=C/C=C/C=C/1C [Rapamycin (Sirolimus)] + CN(C)C/C=C/C(=O)Nc1cc2c(Nc3ccc(F)c(Cl)c3)ncnc2cc1O[C@H]1CCOC1 [Afatinib],42.5
13,CC(=O)C1(O)Cc2c(O)c3c(c(O)c2C(OC2CC(N)C(O)C(C)O2)C1)C(=O)c1ccccc1C3=O.Cl (stereo not given) [Idarubicin HCl] + CN(C)C/C=C/C(=O)Nc1cc2c(Nc3ccc(F)c(Cl)c3)ncnc2cc1O[C@H]1CCOC1 [Afatinib],24.3
14,CC(Oc1cc(-c2cnn(C3CCNCC3)c2)cnc1N)c1c(Cl)ccc(F)c1Cl [(R)-Crizotinib] + CN(C)C/C=C/C(=O)Nc1cc2c(Nc3ccc(F)c(Cl)c3)ncnc2cc1O[C@H]1CCOC1 [Afatinib],48.3
15,COCCn1c2c([n+](Cc3cnccn3)c1C)C(=O)c1ccccc1C2=O.[Br-] + CN(C)C/C=C/C(=O)Nc1cc2c(Nc3ccc(F)c(Cl)c3)ncnc2cc1O[C@H]1CCOC1 [Afatinib],15.2
16,O=C(C=Cn1cnc(-c2cc(C(F)(F)F)cc(C(F)(F)F)c2)n1)NNc1cnccn1 + CN(C)C/C=C/C(=O)Nc1cc2c(Nc3ccc(F)c(Cl)c3)ncnc2cc1O[C@H]1CCOC1 [Afatinib],52.2
17,CCCCc1oc2ccc(NS(C)(=O)=O)cc2c1C(=O)c1ccc(OCCCN(CCCC)CCCC)cc1.Cl [Dronedarone HCl] + CN(C)C/C=C/C(=O)Nc1cc2c(Nc3ccc(F)c(Cl)c3)ncnc2cc1O[C@H]1CCOC1 [Afatinib],63.6
18,CNCCC(Oc1ccc(C(F)(F)F)cc1)c1ccccc1.Cl (stereo not given) [Fluoxetine HCl] + CN(C)C/C=C/C(=O)Nc1cc2c(Nc3ccc(F)c(Cl)c3)ncnc2cc1O[C@H]1CCOC1 [Afatinib],59.1
19,O=C1C=CC=CC1=C1NC(=C2C=CC=CC2=O)N(c2ccc(C(=O)O)cc2)N1 [Deferasirox] + CN(C)C/C=C/C(=O)Nc1cc2c(Nc3ccc(F)c(Cl)c3)ncnc2cc1O[C@H]1CCOC1 [Afatinib],68.2
20,CNC(=O)c1cc(Oc2ccc(NC(=O)Nc3ccc(Cl)c(C(F)(F)F)c3)c(F)c2)ccn1.Cl [Regorafenib hydrochloride] + CN(C)C/C=C/C(=O)Nc1cc2c(Nc3ccc(F)c(Cl)c3)ncnc2cc1O[C@H]1CCOC1 [Afatinib],53.3

row,SMILES,cell viability of combination
1,CCc1oc2ccccc2c1C(=O)c1cc(Br)c(O)c(Br)c1 [Benzbromarone] + CN(C)C/C=C/C(=O)Nc1cc2c(Nc3ccc(F)c(Cl)c3)ncnc2cc1O[C@H]1CCOC1 [Afatinib],77.2
2,CC(C)C[C@H](NC(=O)[C@H](Cc1ccccc1)NC(=O)c1cnccn1)B(O)O [Bortezomib] + CN(C)C/C=C/C(=O)Nc1cc2c(Nc3ccc(F)c(Cl)c3)ncnc2cc1O[C@H]1CCOC1 [Afatinib],15.1
3,Nc1ccn(C2OC(CO)C(O)C2O)c(=O)n1 (stereo not given) [Cytarabine] + CN(C)C/C=C/C(=O)Nc1cc2c(Nc3ccc(F)c(Cl)c3)ncnc2cc1O[C@H]1CCOC1 [Afatinib],65.7
4,Cc1ccc(-n2[nH]c(C)c(NN=C3C=CC=C(c4cccc(C(=O)O)c4)C3=O)c2=O)cc1C [Eltrombopag] + CN(C)C/C=C/C(=O)Nc1cc2c(Nc3ccc(F)c(Cl)c3)ncnc2cc1O[C@H]1CCOC1 [Afatinib],77.1
5,COc1ccc2cc1Oc1ccc(cc1)CC1c3c(cc4c(c3Oc3cc5c(cc3OC)CCN(C)C5C2)OCO4)CCN1C (stereo not given) [Cepharanthine] + CN(C)C/C=C/C(=O)Nc1cc2c(Nc3ccc(F)c(Cl)c3)ncnc2cc1O[C@H]1CCOC1 [Afatinib],40.1
6,C=C1C(=CC=C2CCCC3(C)C2CCC3C(C)CCCC(C)C)CC(O)CC1O (stereo not given) [Alfacalcidol] + CN(C)C/C=C/C(=O)Nc1cc2c(Nc3ccc(F)c(Cl)c3)ncnc2cc1O[C@H]1CCOC1 [Afatinib],50
7,CC(C)CC(NC(=O)C(CCc1ccccc1)NC(=O)CN1CCOCC1)C(=O)NC(Cc1ccccc1)C(=O)NC(CC(C)C)C(=O)C1(C)CO1 (stereo not given) [Carfilzomib (PR-171)] + CN(C)C/C=C/C(=O)Nc1cc2c(Nc3ccc(F)c(Cl)c3)ncnc2cc1O[C@H]1CCOC1 [Afatinib],13.1
8,COC(=O)c1ccc2c(c1)NC(=O)C2=C(Nc1ccc(N(C)C(=O)CN2CCN(C)CC2)cc1)c1ccccc1 [Nintedanib (BIBF 1120)] + CN(C)C/C=C/C(=O)Nc1cc2c(Nc3ccc(F)c(Cl)c3)ncnc2cc1O[C@H]1CCOC1 [Afatinib],19.6
9,COc1ccc(CN2CCN(C(c3ccc(F)cc3)c3ccc(F)cc3)CC2)c(OC)c1OC.Cl.Cl [Lomerizine HCl] + CN(C)C/C=C/C(=O)Nc1cc2c(Nc3ccc(F)c(Cl)c3)ncnc2cc1O[C@H]1CCOC1 [Afatinib],68.9
10,COc1ccc(C[C@H](N)C(=O)N[C@@H]2[C@H](O)[C@H](n3cnc4c(N(C)C)ncnc43)O[C@@H]2CO)cc1.Cl.Cl [Puromycin dihydrochloride] + CN(C)C/C=C/C(=O)Nc1cc2c(Nc3ccc(F)c(Cl)c3)ncnc2cc1O[C@H]1CCOC1 [Afatinib],18.2
11,COc1cc2nccc(Oc3ccc(NC(=O)C4(C(=O)Nc5ccc(F)cc5)CC4)cc3)c2cc1OC.O=C(O)CC(O)C(=O)O [Cabozantinib malate (XL184)] + CN(C)C/C=C/C(=O)Nc1cc2c(Nc3ccc(F)c(Cl)c3)ncnc2cc1O[C@H]1CCOC1 [Afatinib],64.7
12,C[C@H]1O[C@@H](O[C@H]2[C@@H](O)C[C@H](O[C@H]3[C@@H](O)C[C@H](O[C@H]4CC[C@@]5(C)[C@H](CC[C@@H]6[C@@H]5C[C@@H](O)[C@]5(C)[C@@H](C7=CC(=O)OC7)CC[C@]65O)C4)O[C@@H]3C)O[C@@H]2C)C[C@H](O)[C@@H]1O [Digoxin] + CN(C)C/C=C/C(=O)Nc1cc2c(Nc3ccc(F)c(Cl)c3)ncnc2cc1O[C@H]1CCOC1 [Afatinib],19.5
13,CCCCCCCCCCCC1=C(O)C(=O)C=C(O)C1=O [Embelin] + CN(C)C/C=C/C(=O)Nc1cc2c(Nc3ccc(F)c(Cl)c3)ncnc2cc1O[C@H]1CCOC1 [Afatinib],67.8
14,Cc1nc(NC(=O)N2CCCC2C(N)=O)sc1-c1ccnc(C(C)(C)C(F)(F)F)c1 (stereo not given) + CN(C)C/C=C/C(=O)Nc1cc2c(Nc3ccc(F)c(Cl)c3)ncnc2cc1O[C@H]1CCOC1 [Afatinib],43.4
15,CCCCCCCCOc1ccccc1C(=O)Nc1ccc(C(=O)OCC[N+](C)(CC)CC)cc1.[Br-] [Otilonium Bromide] + CN(C)C/C=C/C(=O)Nc1cc2c(Nc3ccc(F)c(Cl)c3)ncnc2cc1O[C@H]1CCOC1 [Afatinib],78.6
16,O=C(NC1CCN(CCCCC2(C(=O)NCC(F)(F)F)c3ccccc3-c3ccccc32)CC1)c1ccccc1-c1ccc(C(F)(F)F)cc1 [Lomitapide] + CN(C)C/C=C/C(=O)Nc1cc2c(Nc3ccc(F)c(Cl)c3)ncnc2cc1O[C@H]1CCOC1 [Afatinib],43.9
17,O=C(O)c1cc(O)c(O)c(O)c1 [Gallic acid] + CN(C)C/C=C/C(=O)Nc1cc2c(Nc3ccc(F)c(Cl)c3)ncnc2cc1O[C@H]1CCOC1 [Afatinib],73.6
18,Clc1ccc(C(Cn2ccnc2)OCc2ccsc2Cl)c(Cl)c1 (stereo not given) [Tioconazole] + CN(C)C/C=C/C(=O)Nc1cc2c(Nc3ccc(F)c(Cl)c3)ncnc2cc1O[C@H]1CCOC1 [Afatinib],81.8
19,COC(=O)C1=C(C)NC(C)=C(C(=O)OC2CCCN(Cc3ccccc3)C2)C1c1cccc([N+](=O)[O-])c1.Cl (stereo not given) [Benidipine HCl] + CN(C)C/C=C/C(=O)Nc1cc2c(Nc3ccc(F)c(Cl)c3)ncnc2cc1O[C@H]1CCOC1 [Afatinib],79.2
20,CCc1cnn2c(NCc3ccc[n+]([O-])c3)cc(N3CCCCC3CCO)nc12 (stereo not given) + CN(C)C/C=C/C(=O)Nc1cc2c(Nc3ccc(F)c(Cl)c3)ncnc2cc1O[C@H]1CCOC1 [Afatinib],21.4
